# From PubChem BioAssay (NCATS)
# Records with an inconclusive call do not appear. Where a call stands in place of a potency, no number is given. Calls of active or inactive are those of the source. The call rests on the fitted dose curve; in most records, active means well fitted inhibition curve with a large enough effect; inconclusive means small, poorly fitted or top-dose-only effect; inactive means flat fitted curve, though single readings scatter.
# Assays:
# [1] = biological target: Luciferin 4-monooxygenase (Photinus pyralis) (UniProt P08659); test: Biochemical firefly luciferase enzyme assay for NPC (AID 624030); further: nearly all actives have a fitted effect of over 70% in size
# Luciferin 4-monooxygenase (Photinus pyralis), sequence (P08659 whole entry, looked up): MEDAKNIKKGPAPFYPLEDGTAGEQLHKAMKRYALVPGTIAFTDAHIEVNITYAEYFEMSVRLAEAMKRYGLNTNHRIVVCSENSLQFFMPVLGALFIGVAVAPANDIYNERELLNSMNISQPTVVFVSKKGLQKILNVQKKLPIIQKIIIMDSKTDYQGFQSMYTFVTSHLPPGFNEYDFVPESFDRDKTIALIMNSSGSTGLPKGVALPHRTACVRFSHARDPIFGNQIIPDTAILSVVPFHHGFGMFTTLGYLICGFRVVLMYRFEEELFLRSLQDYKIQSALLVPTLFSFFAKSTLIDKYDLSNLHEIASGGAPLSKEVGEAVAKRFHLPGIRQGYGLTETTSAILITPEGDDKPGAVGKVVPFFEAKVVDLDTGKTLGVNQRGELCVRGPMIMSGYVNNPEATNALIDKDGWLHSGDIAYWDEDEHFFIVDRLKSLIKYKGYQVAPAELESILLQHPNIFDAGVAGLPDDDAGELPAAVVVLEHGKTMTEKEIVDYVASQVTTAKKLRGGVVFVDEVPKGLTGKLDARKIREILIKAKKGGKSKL
# In short: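 Direct inhibition of firefly luciferase enzyme (10 nM final, 50 mM Tris Acetate) assessed by luminescence within 5 minutes. Percent activity scaled between DMSO and PTC124 positive control, with concentration-effect curves classified by fit quality and response.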
# AS120 = test: qHTS profiling for inhibitors of Plasmodium falciparum proliferation (AID 504749); further: nearly all actives have a fitted effect of over 60% in size; conditions: P. falciparum in erythrocytes, SYBR Green DNA, 72 h; series mostly up to 28.7 µM
# In short: (§1)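 Three-day growth assay of blood-stage parasites in erythrocytes (0.3% parasitemia, 2.5% hematocrit) at 37 C, 5% CO2, quantified by SYBR Green DNA staining after overnight detergent lysis.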
# ATS95 = test: as above; conditions: P. falciparum in erythrocytes, SYBR Green DNA, 72 h; series mostly up to 28.7 µM
# In short: as §1
# CP191 = test: as above; conditions: P. falciparum in erythrocytes, SYBR Green DNA, 72 h; series mostly up to 28.7 µM
# In short: as §1
# CP211 = test: as above; conditions: P. falciparum in erythrocytes, SYBR Green DNA, 72 h; series mostly up to 28.7 µM
# In short: as §1
# CP247 = test: as above; conditions: P. falciparum in erythrocytes, SYBR Green DNA, 72 h; series mostly up to 28.7 µM
# In short: as §1
# CP250 = test: as above; conditions: P. falciparum in erythrocytes, SYBR Green DNA, 72 h; series mostly up to 28.7 µM
# In short: as §1
# CP262 = test: as above; conditions: P. falciparum in erythrocytes, SYBR Green DNA, 72 h; series mostly up to 28.7 µM
# In short: as §1
# CP297 = test: as above; conditions: P. falciparum in erythrocytes, SYBR Green DNA, 72 h; series mostly up to 28.7 µM
# In short: as §1
# Dd2 = test: as above; conditions: P. falciparum in erythrocytes, SYBR Green DNA, 72 h; series mostly up to 28.7 µM
# In short: as §1
# ECU = test: as above; conditions: P. falciparum in erythrocytes, SYBR Green DNA, 72 h; series mostly up to 28.7 µM
# In short: as §1
# GB4 = test: as above; conditions: P. falciparum in erythrocytes, SYBR Green DNA, 72 h; series mostly up to 28.7 µM
# In short: as §1
# N140 = test: as above; conditions: P. falciparum in erythrocytes, SYBR Green DNA, 72 h; series mostly up to 28.7 µM
# In short: as §1
# P93_24 = test: as above; conditions: P. falciparum in erythrocytes, SYBR Green DNA, 72 h; series mostly up to 28.7 µM
# In short: as §1
# PAD = test: as above; conditions: P. falciparum in erythrocytes, SYBR Green DNA, 72 h; series mostly up to 28.7 µM
# In short: as §1
# SC27B = test: as above; conditions: P. falciparum in erythrocytes, SYBR Green DNA, 72 h; series mostly up to 28.7 µM
# In short: as §1
# TAB113 = test: as above; conditions: P. falciparum in erythrocytes, SYBR Green DNA, 72 h; series mostly up to 28.7 µM
# In short: as §1
# TAB165 = test: as above; conditions: P. falciparum in erythrocytes, SYBR Green DNA, 72 h; series mostly up to 28.7 µM
# In short: as §1
# 3D7 = test: as above; conditions: P. falciparum in erythrocytes, SYBR Green DNA, 72 h; series mostly up to 28.7 µM
# In short: as §1
# CP335 = test: as above; conditions: P. falciparum in erythrocytes, SYBR Green DNA, 72 h; series mostly up to 28.7 µM
# In short: as §1
# Potency means the concentration at half of the fitted maximal effect.
SMILES,Potency [1],Potency (AS120),Potency (ATS95),Potency (CP191),Potency (CP211),Potency (CP247),Potency (CP250),Potency (CP262),Potency (CP297),Potency (Dd2),Potency (ECU),Potency (GB4),Potency (N140),Potency (P93_24),Potency (PAD),Potency (SC27B),Potency (TAB113),Potency (TAB165),Potency (3D7),Potency (CP335)
CC1(C)C(/C=C/C=C/C=C/C=C2\N(CCCCS(=O)(=O)O)c3ccc4ccccc4c3C2(C)C)=[N+](CCCCS(=O)(=O)[O-])c2ccc3ccccc3c21,28700 nM (active),inactive,inactive,inactive,inactive,inactive,inactive,inactive,inactive,inactive,inactive,inactive,inactive,inactive,inactive,inactive,inactive,inactive,,
C=CC1=C(C(=O)O)N2C(=O)[C@@H](NC(=O)C(N=O)c3csc(N)n3)[C@H]2SC1 (stereo partly specified),inactive,inactive,inactive,inactive,inactive,inactive,inactive,inactive,inactive,inactive,inactive,inactive,inactive,inactive,inactive,inactive,inactive,inactive,inactive,inactive
O=C1/C(=C\c2cccs2)CCC/C1=C/c1cccs1,5730 nM (active),inactive,inactive,,inactive,inactive,inactive,inactive,inactive,inactive,inactive,inactive,inactive,inactive,inactive,inactive,inactive,inactive,inactive,
O=C(OCC1OC(OC(=O)c2cc(O)c(O)c(OC(=O)c3cc(O)c(O)c(O)c3)c2)[C@@H](OC(=O)c2cc(O)c(O)c(OC(=O)c3cc(O)c(O)c(O)c3)c2)C(OC(=O)c2cc(O)c(O)c(OC(=O)c3cc(O)c(O)c(O)c3)c2)C1OC(=O)c1cc(O)c(O)c(OC(=O)c2cc(O)c(O)c(O)c2)c1)c1cc(O)c(O)c(OC(=O)c2cc(O)c(O)c(O)c2)c1 (stereo partly specified),12800 nM (active),2510 nM (active),2820 nM (active),2820 nM (active),4780 nM (active),2820 nM (active),2240 nM (active),4260 nM (active),3790 nM (active),2240 nM (active),2240 nM (active),3380 nM (active),2240 nM (active),2510 nM (active),3550 nM (active),3160 nM (active),2240 nM (active),2000 nM (active),2000 nM (active),1690 nM (active)
